# Test results from ChEMBL document CHEMBL3988442, “University of Dundee, Small-Polar-MMV Screening Library” (2021).
# For some of these results: Entries with a potency or affinity are not part of this list.
# Experiments:
# Design in all cases: scale not given: direction of the effect not stated beside the values
# [1] = target: Protein translocase subunit SecA (Escherichia coli (strain K12)) (UniProt P10408); test: Assay to Identify E. coli SecA ATPase Inhibitors; type: functional; settings: 30 µM
# [2] = target: T1, Ubiquitin-activating enzyme e1, putative (Leishmania donovani (strain BPK282A1)) (UniProt E9BSI1); test: Leishmania donovani Ubiquitin Activating Enzyme (LdE1); type: functional; settings: 30 µM
# T1 sequence (whole entry): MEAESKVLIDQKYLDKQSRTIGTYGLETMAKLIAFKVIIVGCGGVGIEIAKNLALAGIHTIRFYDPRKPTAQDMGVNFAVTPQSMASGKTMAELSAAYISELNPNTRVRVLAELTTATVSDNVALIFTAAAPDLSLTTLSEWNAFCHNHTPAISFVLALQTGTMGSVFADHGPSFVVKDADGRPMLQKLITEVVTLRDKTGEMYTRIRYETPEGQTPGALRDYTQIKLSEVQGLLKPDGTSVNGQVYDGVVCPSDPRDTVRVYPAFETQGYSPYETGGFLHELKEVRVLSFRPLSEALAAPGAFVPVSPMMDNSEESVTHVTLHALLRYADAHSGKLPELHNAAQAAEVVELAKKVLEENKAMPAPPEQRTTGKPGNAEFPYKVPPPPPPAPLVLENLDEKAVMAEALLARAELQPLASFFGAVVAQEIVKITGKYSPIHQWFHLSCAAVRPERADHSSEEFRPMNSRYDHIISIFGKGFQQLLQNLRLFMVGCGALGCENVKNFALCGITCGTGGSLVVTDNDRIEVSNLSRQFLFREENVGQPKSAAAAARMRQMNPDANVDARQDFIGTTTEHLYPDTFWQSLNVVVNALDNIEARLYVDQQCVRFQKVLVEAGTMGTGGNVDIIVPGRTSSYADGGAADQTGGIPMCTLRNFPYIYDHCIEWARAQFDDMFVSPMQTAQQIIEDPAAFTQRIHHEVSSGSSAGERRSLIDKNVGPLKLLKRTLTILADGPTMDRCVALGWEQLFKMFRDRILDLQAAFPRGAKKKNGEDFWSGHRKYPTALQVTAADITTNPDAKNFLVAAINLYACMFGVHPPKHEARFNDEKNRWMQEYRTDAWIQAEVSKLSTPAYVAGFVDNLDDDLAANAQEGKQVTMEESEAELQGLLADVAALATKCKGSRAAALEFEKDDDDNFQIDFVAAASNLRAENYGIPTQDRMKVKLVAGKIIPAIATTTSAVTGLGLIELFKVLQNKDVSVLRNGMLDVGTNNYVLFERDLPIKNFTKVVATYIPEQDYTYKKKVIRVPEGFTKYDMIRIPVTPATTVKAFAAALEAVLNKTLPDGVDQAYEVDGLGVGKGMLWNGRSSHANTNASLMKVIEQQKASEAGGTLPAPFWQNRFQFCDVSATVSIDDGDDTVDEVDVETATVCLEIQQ
# [3] = target: T2, Aspartate--tRNA(Asp/Asn) ligase (Mycobacterium tuberculosis (strain ATCC 25618 / H37Rv)) (UniProt P9WFW3); test: Assay for Asp RNA synthetase-1 from Mycobacterium tuberculosis; type: functional; settings: 30 µM; further: in the data most compounds retested in dose-response had high values
# T2 sequence (whole entry): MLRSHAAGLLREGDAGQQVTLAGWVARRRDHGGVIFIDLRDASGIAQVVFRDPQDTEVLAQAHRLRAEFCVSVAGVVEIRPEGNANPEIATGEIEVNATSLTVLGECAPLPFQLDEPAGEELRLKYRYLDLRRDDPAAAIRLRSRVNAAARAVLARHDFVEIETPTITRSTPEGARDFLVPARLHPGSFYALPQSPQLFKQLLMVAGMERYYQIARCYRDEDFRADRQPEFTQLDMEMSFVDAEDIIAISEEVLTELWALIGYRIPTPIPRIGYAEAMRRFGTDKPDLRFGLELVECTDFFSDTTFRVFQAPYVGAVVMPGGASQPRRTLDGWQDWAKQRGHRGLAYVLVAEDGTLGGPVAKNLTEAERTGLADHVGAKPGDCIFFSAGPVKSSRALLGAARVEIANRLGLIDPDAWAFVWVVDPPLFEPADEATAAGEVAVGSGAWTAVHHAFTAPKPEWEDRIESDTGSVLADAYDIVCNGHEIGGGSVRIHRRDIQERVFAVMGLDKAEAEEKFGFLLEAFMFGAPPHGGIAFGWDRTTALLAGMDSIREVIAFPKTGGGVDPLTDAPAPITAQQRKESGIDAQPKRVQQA
# [4] = target: Sialic acid-binding Ig-like lectin 9 (Homo sapiens) (UniProt Q9Y336); test: Hs-Siglec9 ALPHAscreen SOP 20170721; settings: 10 µM
# Trypanosoma cruzi = test: Trypanosoma cruzi phosphomannomutase and mannose-1-phosphate guanylyltransferase assay; type: functional; settings: 10 µM
# [5] = target: T3, Arginase-2, mitochondrial (Homo sapiens) (UniProt P78540); test: in vitro enzyme assay to detect the production of urea directly proportional to the activity of Arginase II; type: functional; settings: 33.3 µM; further: in the data most compounds retested in dose-response had high values
# T3 sequence (whole entry): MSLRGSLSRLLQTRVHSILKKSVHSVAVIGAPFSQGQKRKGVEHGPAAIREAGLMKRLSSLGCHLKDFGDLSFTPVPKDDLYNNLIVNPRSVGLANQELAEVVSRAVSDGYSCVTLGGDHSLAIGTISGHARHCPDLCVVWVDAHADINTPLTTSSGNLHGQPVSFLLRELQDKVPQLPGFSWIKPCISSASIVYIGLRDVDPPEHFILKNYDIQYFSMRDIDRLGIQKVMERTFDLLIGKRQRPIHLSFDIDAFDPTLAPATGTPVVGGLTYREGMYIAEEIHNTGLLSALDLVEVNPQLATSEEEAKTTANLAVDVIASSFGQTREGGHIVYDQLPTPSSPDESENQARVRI
# [6] = target: T4, Proteasome subunit beta (Trypanosoma cruzi) (UniProt O96673); test: Trypanosoma cruzi proteasome chymotrypsin-like activity (TcProtChymo) assay.; further: in the data most compounds retested in dose-response had high values; type: functional; settings: 9.37 µM
# T4 sequence (whole entry): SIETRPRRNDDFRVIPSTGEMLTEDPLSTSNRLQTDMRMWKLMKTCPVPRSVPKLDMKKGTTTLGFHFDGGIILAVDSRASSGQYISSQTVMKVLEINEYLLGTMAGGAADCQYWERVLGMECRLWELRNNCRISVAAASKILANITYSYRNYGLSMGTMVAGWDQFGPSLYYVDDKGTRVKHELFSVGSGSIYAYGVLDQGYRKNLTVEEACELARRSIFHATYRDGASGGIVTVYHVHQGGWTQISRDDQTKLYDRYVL
# Homo sapiens = organism: Homo sapiens; test: To identify inhibition of the IFN signalling (Jak-Stat) pathway via expression of an eGFP reporter gene under the control of an IFN-stimulated response element (ISRE) containing MxA promoter.; type: functional; settings: 30 µM
# [7] = target: Shiga toxin 2 (Escherichia coli O157:H7) (UniProt P09385+P09386); test: E. coli 0.157:H7 Shiga Toxin SOP - stx2 screening assay; type: functional; settings: 30 µM
# [8] = target: T5, Tyrosyl-tRNA synthetase, putative (Trypanosoma cruzi (strain CL Brener)) (UniProt Q4DSP6); test: Trypanosoma cruzi tyrosyl tRNA synthetase (TcYRS) _High Tyrosine SOP; type: functional; settings: 30 µM; further: in the data most compounds retested in dose-response had high values
# T5 sequence (whole entry): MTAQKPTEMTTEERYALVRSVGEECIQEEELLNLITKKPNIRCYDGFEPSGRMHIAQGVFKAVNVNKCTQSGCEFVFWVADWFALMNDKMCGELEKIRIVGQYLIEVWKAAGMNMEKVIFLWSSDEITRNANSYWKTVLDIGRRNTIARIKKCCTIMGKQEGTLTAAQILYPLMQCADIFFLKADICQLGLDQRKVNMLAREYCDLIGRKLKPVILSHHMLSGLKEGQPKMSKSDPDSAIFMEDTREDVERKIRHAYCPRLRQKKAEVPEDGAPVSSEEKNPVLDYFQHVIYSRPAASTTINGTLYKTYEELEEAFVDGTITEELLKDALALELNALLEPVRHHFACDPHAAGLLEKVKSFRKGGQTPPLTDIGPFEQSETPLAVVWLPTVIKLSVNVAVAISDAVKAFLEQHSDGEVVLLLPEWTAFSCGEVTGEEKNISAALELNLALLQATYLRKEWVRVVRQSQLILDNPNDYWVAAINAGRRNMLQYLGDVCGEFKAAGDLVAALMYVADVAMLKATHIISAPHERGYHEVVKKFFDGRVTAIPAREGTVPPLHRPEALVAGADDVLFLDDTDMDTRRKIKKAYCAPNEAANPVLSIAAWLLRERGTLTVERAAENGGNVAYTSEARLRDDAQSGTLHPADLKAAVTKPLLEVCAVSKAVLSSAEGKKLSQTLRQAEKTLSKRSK
# [9] = target: T5, Tyrosyl-tRNA synthetase, putative (Trypanosoma cruzi (strain CL Brener)); test: Trypanosoma cruzi tyrosyl tRNA synthetase (TcYRS) SOP; type: functional; settings: 30 µM
# [10] = target: Chromo domain-containing protein 1 (Saccharomyces cerevisiae (strain ATCC 204508 / S288c) (Baker's yeast)) (UniProt P32657); test: ScCHD-1 Enzyme Inhibition Assay; type: functional; settings: 30 µM; further: in the data most compounds retested in dose-response had high values
# Chromo domain-containing protein 1 (Saccharomyces cerevisiae (strain ATCC 204508 / S288c) (Baker's yeast)), sequence (P32657 whole entry, the tested form may be a part): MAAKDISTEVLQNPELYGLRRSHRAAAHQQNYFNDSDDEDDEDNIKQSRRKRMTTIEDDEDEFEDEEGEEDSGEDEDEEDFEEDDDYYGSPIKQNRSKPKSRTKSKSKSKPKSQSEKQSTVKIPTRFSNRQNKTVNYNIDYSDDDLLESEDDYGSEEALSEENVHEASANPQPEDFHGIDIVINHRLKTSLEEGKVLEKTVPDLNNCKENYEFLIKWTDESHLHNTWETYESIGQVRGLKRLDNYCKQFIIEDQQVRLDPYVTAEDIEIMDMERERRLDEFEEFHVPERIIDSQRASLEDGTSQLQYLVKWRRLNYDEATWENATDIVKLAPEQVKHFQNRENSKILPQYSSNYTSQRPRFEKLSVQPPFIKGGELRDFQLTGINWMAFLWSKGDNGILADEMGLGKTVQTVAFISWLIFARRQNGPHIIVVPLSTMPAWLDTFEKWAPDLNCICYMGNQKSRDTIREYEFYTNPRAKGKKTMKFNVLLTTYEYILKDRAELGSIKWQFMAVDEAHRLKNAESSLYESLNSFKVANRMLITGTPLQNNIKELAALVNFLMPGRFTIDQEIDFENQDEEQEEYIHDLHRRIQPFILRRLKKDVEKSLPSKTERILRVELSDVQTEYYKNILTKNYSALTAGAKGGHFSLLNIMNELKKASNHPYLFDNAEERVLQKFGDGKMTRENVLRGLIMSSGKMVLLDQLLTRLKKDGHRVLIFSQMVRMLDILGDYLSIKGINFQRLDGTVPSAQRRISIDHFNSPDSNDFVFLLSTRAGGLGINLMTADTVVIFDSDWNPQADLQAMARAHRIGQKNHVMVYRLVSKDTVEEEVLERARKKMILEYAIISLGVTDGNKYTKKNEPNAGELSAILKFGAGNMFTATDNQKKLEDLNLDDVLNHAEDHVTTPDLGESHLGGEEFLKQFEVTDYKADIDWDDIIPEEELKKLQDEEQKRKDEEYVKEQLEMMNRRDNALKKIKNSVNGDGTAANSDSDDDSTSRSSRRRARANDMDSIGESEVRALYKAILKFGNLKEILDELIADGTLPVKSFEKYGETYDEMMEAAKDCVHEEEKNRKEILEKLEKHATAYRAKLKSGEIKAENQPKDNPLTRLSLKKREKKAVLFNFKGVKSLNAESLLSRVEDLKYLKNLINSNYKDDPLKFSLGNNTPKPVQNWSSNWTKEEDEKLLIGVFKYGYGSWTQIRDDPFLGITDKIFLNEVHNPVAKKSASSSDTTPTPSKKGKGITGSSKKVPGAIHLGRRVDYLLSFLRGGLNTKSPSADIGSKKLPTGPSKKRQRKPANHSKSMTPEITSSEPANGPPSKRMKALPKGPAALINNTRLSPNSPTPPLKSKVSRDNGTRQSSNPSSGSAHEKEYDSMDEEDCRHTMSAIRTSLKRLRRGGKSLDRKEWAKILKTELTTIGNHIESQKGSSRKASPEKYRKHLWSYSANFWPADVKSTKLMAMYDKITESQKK
# Sialic acid-binding Ig-like lectin 9 (Homo sapiens), sequence (Q9Y336 whole entry): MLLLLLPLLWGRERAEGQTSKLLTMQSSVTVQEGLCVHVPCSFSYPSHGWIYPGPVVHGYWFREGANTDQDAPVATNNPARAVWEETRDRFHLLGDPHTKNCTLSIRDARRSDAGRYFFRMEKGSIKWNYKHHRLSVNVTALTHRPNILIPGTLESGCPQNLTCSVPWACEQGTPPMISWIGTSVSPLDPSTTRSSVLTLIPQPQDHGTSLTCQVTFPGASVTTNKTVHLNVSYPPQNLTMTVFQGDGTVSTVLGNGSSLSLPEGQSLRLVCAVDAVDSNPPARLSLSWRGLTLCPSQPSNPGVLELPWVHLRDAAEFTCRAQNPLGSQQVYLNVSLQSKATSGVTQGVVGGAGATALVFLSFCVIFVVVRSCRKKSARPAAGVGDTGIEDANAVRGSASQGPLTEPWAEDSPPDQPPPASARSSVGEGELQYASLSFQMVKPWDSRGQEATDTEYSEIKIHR
# Protein translocase subunit SecA (Escherichia coli (strain K12)), sequence (P10408 whole entry): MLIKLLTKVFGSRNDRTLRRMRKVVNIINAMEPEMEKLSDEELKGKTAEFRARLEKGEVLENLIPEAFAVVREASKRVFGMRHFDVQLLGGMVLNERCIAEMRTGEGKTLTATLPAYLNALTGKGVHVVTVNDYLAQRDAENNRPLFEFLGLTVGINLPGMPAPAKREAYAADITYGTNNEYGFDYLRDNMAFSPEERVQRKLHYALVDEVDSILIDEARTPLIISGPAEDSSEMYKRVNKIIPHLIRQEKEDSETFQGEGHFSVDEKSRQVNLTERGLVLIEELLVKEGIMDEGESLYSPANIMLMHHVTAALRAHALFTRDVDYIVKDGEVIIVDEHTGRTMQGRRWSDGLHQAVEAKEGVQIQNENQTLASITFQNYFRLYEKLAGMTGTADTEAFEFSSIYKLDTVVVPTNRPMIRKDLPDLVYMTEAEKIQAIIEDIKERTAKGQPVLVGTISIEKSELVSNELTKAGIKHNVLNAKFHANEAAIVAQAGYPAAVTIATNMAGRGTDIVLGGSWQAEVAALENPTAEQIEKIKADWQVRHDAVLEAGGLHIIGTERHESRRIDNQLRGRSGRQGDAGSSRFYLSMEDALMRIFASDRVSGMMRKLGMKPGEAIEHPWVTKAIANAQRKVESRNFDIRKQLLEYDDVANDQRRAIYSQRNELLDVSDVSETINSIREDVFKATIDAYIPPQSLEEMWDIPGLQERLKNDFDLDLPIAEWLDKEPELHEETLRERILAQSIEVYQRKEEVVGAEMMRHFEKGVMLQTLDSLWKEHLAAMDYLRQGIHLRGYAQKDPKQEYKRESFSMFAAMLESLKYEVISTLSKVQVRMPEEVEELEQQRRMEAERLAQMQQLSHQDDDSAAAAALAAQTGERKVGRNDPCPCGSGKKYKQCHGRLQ
SMILES,Percent Effect [1],Percent Effect [2],Percent Effect [3],Percent Effect [4],Percent Effect (Trypanosoma cruzi),Percent Effect [5],Percent Effect [6],Percent Effect (Homo sapiens),Percent Effect [7],Percent Effect [8],Percent Effect [9],Percent Effect [10]
Cc1noc(C)c1CN1CCCC2(CCN(C(=O)CC3CC3)C2)C1 (stereo not drawn),-8.86%,3.9%,1.46%,3.29%,-0.375%,2.74%,1.97%,12.4%,-4.85%,1.93%,-10%,-8.2%
Cc1noc(C)c1CN1CCCC2(CCN(C(=O)NC3CC3)C2)C1 (stereo not drawn),-2.63%,22.1%,0.865%,-1.1%,-3.94%,5.94%,17.2%,16.8%,-1.92%,13.5%,15%,-10.3%
Cc1nn(C)c(N(C)C)c1CNC(C)Cc1c(F)cccc1F (stereo not drawn),-1.71%,26%,3.29%,10.5%,4.85%,5.12%,7.89%,5.28%,-17.2%,6.86%,23.5%,-9.67%
c1cnc(N2CCC3(COCCN(CC4CC4)C3)C2)nc1 (stereo not drawn),-1.87%,3.9%,6.45%,-2.75%,-3.21%,0%,14.2%,-5.95%,3.4%,3.68%,10.3%,-1.41%
NC(=O)CN1CCCN(C(=O)Cc2ccc(F)c(Br)c2)CC1,-6.33%,10.7%,-0.338%,-0.341%,-3.61%,-0.444%,12.6%,-6.89%,-17.2%,4.74%,7.69%,-9.76%
CCc1ccc(CN2CCN(C)c3ncccc3C2)o1,-8.73%,1.3%,-0.259%,15.1%,-1.27%,-3.24%,7.68%,6.96%,1.33%,3.68%,-5.13%,-4.2%
CCc1nc(C)c(C(=O)N2C[C@H]3CC[C@@H]2CN(S(=O)(=O)N(C)C)C3)s1,–,–,-1.85%,–,–,–,–,–,–,–,–,–
COc1ccc(Cl)cc1CC(=O)N1CCN(CCO)CC1,-6.68%,10.4%,1.78%,0.349%,-4.1%,4.71%,0.877%,12.1%,-8.21%,-1.96%,-2.35%,2.44%
NC(=O)N1CC2(CCNCC2)c2cc(Cl)ccc21,0.158%,1.3%,0.933%,-0.465%,-3.38%,4.11%,8.84%,10.9%,4.45%,0%,-2.5%,2.33%
CN(C)CCN1CCCC12CCN(C(=O)c1cccnc1)CC2,-0.609%,3.9%,1.98%,-1.37%,0.563%,4.11%,8.5%,-12.2%,-15.3%,3.87%,7.5%,1.23%
O=C1C[C@H]2[C@H](CCN2Cc2ccccn2)N1CC1CC1,-3.35%,11.7%,1.05%,-4.27%,-5.25%,5.02%,12.4%,12.4%,-21.2%,6.76%,2.5%,-6.54%
CC(C)c1nccc([C@H]2C[C@@H]3CCN(Cc4ccoc4)C[C@H]3O2)n1,-3.97%,-6.49%,-4.77%,-2.81%,6.13%,-6.48%,16.7%,-14.2%,3.27%,5.79%,0%,-1.73%
COc1ccc(C(=O)C2CCCN(CCCn3cccn3)C2)c(OC)c1 (stereo not drawn),-4.85%,5.41%,-0.805%,13.1%,7.27%,25.5%,7.71%,3.33%,-4.88%,6.92%,17.1%,77.1%
COCC(=O)N1C[C@@H]2OCCN(Cc3c(C)noc3C)[C@@H]2C1,-1.15%,1.3%,-3.8%,-1.81%,3.02%,17%,27.1%,5.87%,-14.3%,5.79%,10.3%,24%
COCCN1CCN(Cc2ccncc2)[C@H]2CS(=O)(=O)C[C@H]21,-10.2%,10.8%,-1.29%,17.6%,6.3%,16.4%,5.99%,6.91%,11.1%,4.79%,14.6%,-4.57%
Cc1cccc(CN2CC[C@H]3[C@H]2CCN3Cc2cnn(C)c2)n1,-6.02%,3.9%,-3.89%,2.88%,0.75%,-0.457%,-2.15%,34%,-8.6%,-1.93%,-10%,1.01%
COCC(=O)NC1CC2(CCN(CCF)CC2)Oc2ccccc21 (stereo not drawn),-7.73%,1.3%,-6.51%,-0.183%,-2.63%,1.37%,8.67%,16.2%,6.84%,0%,-2.5%,-22.9%
